Source: PubChem BioAssay AID1159580 (chemical genetic matrix, 2015)
Among all 5,500 compounds or so, about 2,000 (36%) were called active. Inconclusive results (about 18%) are left out. Cut-off read from the data, not from the text of the source: active = normalized growth mostly below about 0.91 (no sharp cut-off); inconclusive = no clear call, values can overlap the other calls; inactive = mostly above about 0.92. This is one part of the list.

Experiment: chemical genetic growth profiling, strain panel (AID 1159580);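 note: tested at 20 µM; growth read once vehicle control cultures reached saturation at 30 °C; 1 = growth at the plate median or of vehicle wells; lower values mean less growth of the strain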
Conditions: growth OD

Measured: normalized growth

CCN(CC)CCNC(=O)c1cc(Br)c(N)cc1OC
inactive: S. cerevisiae deletion strains, locus YJR043C, strain POL32, stronger effect = lower value 0.917 | S. cerevisiae deletion strains, locus YJR066W, strain TOR1, stronger effect = lower value 0.933 | S. cerevisiae deletion strains, locus YKL009W, strain mrt4, stronger effect = lower value 0.955 | S. cerevisiae deletion strains, locus YKL068W, stronger effect = lower value 0.989 | S. cerevisiae deletion strains, locus YKL085W, strain MDH1 (second series), stronger effect = lower value 0.993 | S. cerevisiae deletion strains, locus YKL085W, strain MDH1, stronger effect = lower value 0.993 | S. cerevisiae deletion strains, locus YKL160W, strain elf1, stronger effect = lower value 0.985 | S. cerevisiae deletion strains, locus YKL190W, strain CNB1, stronger effect = lower value 0.982 | S. cerevisiae deletion strains, locus YKR001C, strain vps1, stronger effect = lower value 0.984 | S. cerevisiae deletion strains, locus YKR026C, strain gcn3, stronger effect = lower value 0.971 | S. cerevisiae deletion strains, locus YKR091W, strain srl3, stronger effect = lower value 0.99 | S. cerevisiae deletion strains, locus YLL001W, strain dnm1, stronger effect = lower value 1 | S. cerevisiae deletion strains, locus YLL026W, stronger effect = lower value 0.99 | S. cerevisiae deletion strains, locus YLL041C, strain sdh2, stronger effect = lower value 0.98 | S. cerevisiae deletion strains, locus YLR027C, strain aat2, stronger effect = lower value 0.992 | S. cerevisiae deletion strains, locus YLR039C, strain RIC1, stronger effect = lower value 0.974 | S. cerevisiae deletion strains, locus YLR058C, strain SHM2, stronger effect = lower value 0.971 | S. cerevisiae deletion strains, locus YLR102C, strain apc9, stronger effect = lower value 0.991 | S. cerevisiae deletion strains, locus YLR113W, strain HOG1, stronger effect = lower value 1.01 | S. cerevisiae deletion strains, locus YLR221C, strain rsa3, stronger effect = lower value 0.992 | S. cerevisiae deletion strains, locus YLR258W, strain gsy2, stronger effect = lower value 0.991 | S. cerevisiae deletion strains, locus YLR262C, strain YPT6 (second series), stronger effect = lower value 1.02 | S. cerevisiae deletion strains, locus YLR262C, strain YPT6, stronger effect = lower value 0.958 | S. cerevisiae deletion strains, locus YLR268W, strain sec22, stronger effect = lower value 0.983 | S. cerevisiae deletion strains, locus YLR320W, strain mms22, stronger effect = lower value 1.01 | S. cerevisiae deletion strains, locus YLR330W, strain CHS5, stronger effect = lower value 1 | S. cerevisiae deletion strains, locus YLR342W, strain FKS1 (second series), stronger effect = lower value 1.08 | S. cerevisiae deletion strains, locus YLR342W, strain FKS1, stronger effect = lower value 0.991 | S. cerevisiae deletion strains, locus YLR357W, strain rsc2, stronger effect = lower value 0.974 | S. cerevisiae deletion strains, locus YLR370C, strain arc18, stronger effect = lower value 0.994 | S. cerevisiae deletion strains, locus YLR371W, strain rom2, stronger effect = lower value 0.995 | S. cerevisiae deletion strains, locus YLR384C, strain iki3, stronger effect = lower value 0.991 | S. cerevisiae deletion strains, locus YLR418C, strain cdc73, stronger effect = lower value 1.04 | S. cerevisiae deletion strains, locus YML016C, strain PPZ1, stronger effect = lower value 0.994 | S. cerevisiae deletion strains, locus YML032C, strain rad52, stronger effect = lower value 0.968 | S. cerevisiae deletion strains, locus YML120C, strain ndi1, stronger effect = lower value 0.99 | S. cerevisiae deletion strains, locus YML124C, strain tub3, stronger effect = lower value 0.98 | S. cerevisiae deletion strains, locus YMR058W, strain fet3, stronger effect = lower value 0.982 | S. cerevisiae deletion strains, locus YMR078C, strain ctf18, stronger effect = lower value 0.988 | S. cerevisiae deletion strains, locus YMR125W, strain sto1, stronger effect = lower value 0.975 | S. cerevisiae deletion strains, locus YMR129W, stronger effect = lower value 0.986 | S. cerevisiae deletion strains, locus YMR205C, strain PFK2, stronger effect = lower value 1.03 | S. cerevisiae deletion strains, locus YMR223W, strain ubp8, stronger effect = lower value 1.02 | S. cerevisiae deletion strains, locus YMR231W, strain pep5, stronger effect = lower value 1 | S. cerevisiae deletion strains, locus YMR307W, strain GAS1, stronger effect = lower value 1.07 | S. cerevisiae deletion strains, locus YNL067W, strain RPL9B, stronger effect = lower value 0.964 | S. cerevisiae deletion strains, locus YNL071W, strain lat1, stronger effect = lower value 0.987 | S. cerevisiae deletion strains, locus YNL153C, strain GIM3, stronger effect = lower value 0.961 | S. cerevisiae deletion strains, locus YNL183C, strain NPR1, stronger effect = lower value 0.956 | S. cerevisiae deletion strains, locus YNL209W, strain ssb2, stronger effect = lower value 0.988 | S. cerevisiae deletion strains, locus YNL233W, strain BNI4, stronger effect = lower value 0.957 | S. cerevisiae deletion strains, locus YNL248C, strain rpa49, stronger effect = lower value 0.969 | S. cerevisiae deletion strains, locus YNL250W, strain rad50, stronger effect = lower value 0.986 | S. cerevisiae deletion strains, locus YNL271C, strain bni1, stronger effect = lower value 0.988 | S. cerevisiae deletion strains, locus YNL298W, strain CLA4, stronger effect = lower value 0.985 | S. cerevisiae deletion strains, locus YNL307C, strain MCK1, stronger effect = lower value 0.981 | S. cerevisiae deletion strains, locus YNL322C, strain KRE1 (second series), stronger effect = lower value 0.987 | S. cerevisiae deletion strains, locus YNR049C, strain mso1, stronger effect = lower value 0.969 | S. cerevisiae deletion strains, locus YNR052C, strain pop2, stronger effect = lower value 0.992 | S. cerevisiae deletion strains, locus YOL006C, strain TOP1, stronger effect = lower value 0.879 | S. cerevisiae deletion strains, locus YOL012C, strain htz1 1.14 | S. cerevisiae deletion strains, locus YOL147C, strain pex11, stronger effect = lower value 0.989 | S. cerevisiae deletion strains, locus YOR001W, strain rrp6, stronger effect = lower value 0.966 | S. cerevisiae deletion strains, locus YOR061W, strain CKA2, stronger effect = lower value 0.97 | S. cerevisiae deletion strains, locus YOR069W, strain VPS5, stronger effect = lower value 0.992 | S. cerevisiae deletion strains, locus YOR070C, strain gyp1, stronger effect = lower value 0.996 | S. cerevisiae deletion strains, locus YOR080W, strain dia2, stronger effect = lower value 0.975 | S. cerevisiae deletion strains, locus YOR083W, strain WHI5, stronger effect = lower value 0.978 | S. cerevisiae deletion strains, locus YOR106W, strain vam3, stronger effect = lower value 0.992 | S. cerevisiae deletion strains, locus YOR136W, strain idh2, stronger effect = lower value 0.977 | S. cerevisiae deletion strains, locus YOR144C, strain elg1, stronger effect = lower value 0.998 | S. cerevisiae deletion strains, locus YOR184W, strain ser1, stronger effect = lower value 0.987 | S. cerevisiae deletion strains, locus YOR231W, strain MKK1, stronger effect = lower value 0.96 | S. cerevisiae deletion strains, locus YOR265W, strain rbl2, stronger effect = lower value 0.996 | S. cerevisiae deletion strains, locus YOR270C, strain vph1, stronger effect = lower value 1.01 | S. cerevisiae deletion strains, locus YOR290C, strain snf2, stronger effect = lower value 0.956 | S. cerevisiae deletion strains, locus YOR316C, strain cot1, stronger effect = lower value 0.975 | S. cerevisiae deletion strains, locus YPL051W, strain arl3, stronger effect = lower value 0.981 | S. cerevisiae deletion strains, locus YPL078C, strain atp4, stronger effect = lower value 0.975 | S. cerevisiae deletion strains, locus YPL106C, strain sse1, stronger effect = lower value 0.965 | S. cerevisiae deletion strains, locus YPL240C, strain hsp82, stronger effect = lower value 0.98 | S. cerevisiae deletion strains, locus YPL256C, strain CLN2, stronger effect = lower value 0.963 | S. cerevisiae deletion strains, locus YPR119W, strain clb2, stronger effect = lower value 0.99 | S. cerevisiae deletion strains, locus YPR141C, strain kar3, stronger effect = lower value 0.99 | S. cerevisiae deletion strains, locus YPR163C, strain tif3, stronger effect = lower value 0.998 | S. cerevisiae deletion strains, locus YPR167C, strain met16, stronger effect = lower value 0.991 | S. cerevisiae deletion strains, strain wtn01, stronger effect = lower value 1.03 | S. cerevisiae strains, strain wild type, stronger effect = lower value 0.987
